TDP1 cell noCPT: qHTS for Inhibitors of human tyrosyl-DNA phosphodiesterase 1 (TDP1): qHTS in cells in absence of CPT | DT40 Tdp1-/- hTDP1 cells, no CPT, ATP luminescence, 48 h | Potency, µM (top dose mostly 46.2 µM), for the others: at the top dose activity change, negative = growth inhibition, actives largely listed as inhibitors | hit rate 15% among 420,000 | AID 686978, 2013; also: nearly all actives have a fitted effect of over 55% in size
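Chicken DT40 Tdp1-/- cells stably complemented with human TDP1 were seeded at 400 cells/well with DMSO in place of 20 nM camptothecin. After compound pinning, cells grew at least 48 hr at 37 °C; viability read by CellTiter-Glo luminescence.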
VDR inhibitor: blocks the human vitamin D receptor; P11473; VDR-SRC2-3 peptide fluorescence polarization, 2 h; Potency, µM, for the others: max response, negative = inhibition, actives largely listed as inhibitors; hit rate 0.93% among 400,000; AID 504847
Target sequence (P11473 whole entry, looked up): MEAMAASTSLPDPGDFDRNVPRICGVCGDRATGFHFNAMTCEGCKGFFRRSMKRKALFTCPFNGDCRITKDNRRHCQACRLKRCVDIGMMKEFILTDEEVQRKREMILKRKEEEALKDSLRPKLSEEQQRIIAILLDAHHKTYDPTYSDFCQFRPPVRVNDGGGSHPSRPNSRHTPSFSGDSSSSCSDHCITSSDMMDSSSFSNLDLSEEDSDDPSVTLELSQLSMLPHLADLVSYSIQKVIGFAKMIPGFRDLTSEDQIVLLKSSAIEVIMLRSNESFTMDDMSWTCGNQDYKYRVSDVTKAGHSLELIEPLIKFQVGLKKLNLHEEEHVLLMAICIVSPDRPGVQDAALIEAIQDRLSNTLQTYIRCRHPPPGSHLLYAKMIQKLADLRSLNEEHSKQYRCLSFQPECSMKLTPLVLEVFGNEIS
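Two reagent solutions held at 4 deg C in the dark were dispensed, compounds pinned at 23 nl, and the mixture incubated 2 h at room temperature. Read-out: fluorescence polarization of VDR–SRC2-3 peptide binding.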
GCN5L2 inh: GCN5L2 (KAT2A) acetyltransferase inhibition; Q92830; GCN5L2 HAT assay, ThioGlo1 CoA-SH fluorescence; Potency, µM (doses to about 58.9 µM), inactives show top-dose activity change, negative = inhibition, actives largely listed as inhibitors; hit rate 0.21% among 390,000
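Titration-based screen in which CoA formation is detected via maleimide probe ThioGlo1 (50uM) turning fluorescent on thiol reaction; substrates H3(1-25) 75uM and acetyl-CoA 70uM, GCN5L2 20nM, 20 min incubation at room temperature.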
TDP1 block: TDP1 (human) enzyme inhibition. Potency, µM (doses to about 130 µM), for the others: top-dose activity change, negative = inhibition, hits mostly inhibitors. recombinant TDP1, AlphaScreen DNA substrate cleavage. AID 485290. hit rate 0.28% among 350,000. Q9NUW8; also: nearly all actives have a fitted effect of over 40% in size
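Steps: enzyme plus compound, 15 min RT; add biotin/phosphotyrosine-FITC oligonucleotide (15 nM final), react 5 min; add donor/acceptor beads (10 ug/ml final), 10 min; read AlphaScreen. Tdp1 at 1 nM final.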
DT40 TDP1 CPT: DT40-hTDP1 cell growth loss with CPT; Potency, µM (doses to about 46.2 µM), without a hit: top-dose activity change, negative = growth inhibition, actives largely listed as inhibitors; AID 686979; chicken DT40 Tdp1-/-;hTDP1 cells + 20 nM CPT, ATP luminescence, 48 h; hit rate 12% among 420,000; also: nearly all actives have a fitted effect of over 55% in size
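Cell growth measured by CellTiter-Glo luminescence after a minimum 48 h, 37 C compound exposure with 20 nM CPT in Tdp1-knockout DT40 cells stably expressing hTDP1, seeded 400/well; qHTS titration format.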
PLK1 PBD inh: blocks phosphopeptide binding to human PLK1 polo-box domain; P53350; Plk1 PBD binding of FITC phosphopeptide, fluorescence polarization; hit rate 2.8% among 360,000; Potency, µM, inactives show max response, negative = inhibition, actives largely listed as inhibitors; also: series mostly up to about 57 µM; nearly all actives have a fitted effect of over 65% in size
The depositor's hits bear a star; ? = inconclusive; . = no result given; [ ] = remark or other dose. In the library only some 18% were active in any assay of this set; here they are far more common. Calls follow the shape of the dose curve; as a rule, active = well fitted curve in the direction sought with a large enough effect; inconclusive = small, poorly fitted or top-dose-only effect, or another doubt; inactive = no such curve, though single readings can be large; an effect the other way counts as inactive or inconclusive. % is scaled to controls: 0 for no effect and ±100 for the full control effect; potency is read from the fitted curve at half-maximal effect.

SMILES	TDP1 cell noCPT	VDR inhibitor	GCN5L2 inh	TDP1 block	DT40 TDP1 CPT	PLK1 PBD inh
COc1ccc(C2CC(=O)c3c([nH]c(C(=O)OC4CCCCCC4)c3C)C2)cc1OC (centres undefined)	4.6µM*	-13%	-3%	5%	3.7µM*	.
CCCC(=O)O[C@]1(C(=O)COC(=O)CC)CC[C@H]2[C@@H]3CCC4=CC(=O)CC[C@]4(C)[C@H]3[C@@H](O)C[C@@]21C	-28%	.	.	.	-21%	.
O=C(Cc1ccc([N+](=O)[O-])cc1)N1CCCCCC1	?	-22%	-1%	8%	-10%	-19%
CCOc1ccc(C(=O)NCCc2csc(-c3cccnc3)n2)cc1	.	-1%	-4%	1%	.	.
CSc1nc(-c2ccc(Cl)cc2)nn1C(=O)c1ccccc1	-17%	?	-1%	3%	?	?
CCOc1ccccc1NC(=O)/C=C/C(N)=O	4.1µM*	23%	2%	6%	4.1µM*	-14%
COc1cc(NC(=O)c2ccc(COCC(F)(F)F)cc2)cc(OC)c1OC	?	-17%	24%	-4%	-27%	4.7µM*
NS(=O)(=O)c1ccc(CCNC(=O)c2ccc3nccnc3c2)cc1	-23%	-18%	?	7.9µM*	-8%	-24%
CCOC(=O)N1CCc2c(sc3c2c(=O)n(-c2ccc(F)cc2)c(=O)n3CC(=O)c2ccccc2)C1	?	-10%	-1%	6%	?	.
COc1cc(C#Cc2c(-c3cncn3C)n(C)c3ccc(-c4cc(OC)c(OC)c(OC)c4)cc23)cc(OC)c1	16µM*	-18%	-3%	5%	21µM*	-12%
O=c1c2sc3ccccc3c2n(Cc2cccc(C(F)(F)F)c2)c(=O)n1Cc1ccc(F)cc1	?	-2%	-3%	1%	?	.
Oc1ccc(-c2nc(-c3ccc(O)c(O)c3)cs2)cc1	8.2µM*	-5%	-6%	6%	8.2µM*	-4%
CC(CCN1C(Nc2ccccc2)=NC[C@@H]1C)c1ccccc1 (some centres undefined)	12µM*	-13%	1%	.	23µM*	-13%
N#C/C(=N\Nc1ccc(Cl)cc1)C(N)=S	5.8µM*	-29%	-6%	9%	5.8µM*	-17%
O=C(c1ccc(-n2cncn2)c2ccoc12)N1CCOCC1	-9%	.	.	.	1%	-14%
COCc1nnc(SCC(=O)NCc2ccccc2)n1-c1ccccc1	2%	0%	7%	4%	-1%	0%
CCOc1ccc(NC(=O)c2ccc(OCC3CCCO3)cc2)cc1S(=O)(=O)N(CC)CC (centres undefined)	?	8%	-7%	0%	-24%	-3%
c1ccc(CCNc2nc(-c3ccncc3)cs2)cc1	?	-10%	-1%	1%	?	-12%
O=C(CCCCCNc1nc(=S)[nH]c2ccccc12)NCCc1c[nH]c2ccccc12	15µM*	19%	-3%	6%	18µM*	-2%
COc1ccccc1N1CCN(Cc2cc(=O)oc3cc(C)ccc23)CC1	?	.	.	.	23µM*	-13%
O=c1[nH]cnc2c1ncn2[C@@H]1O[C@H](COS(=O)(=O)O)[C@@H](O)[C@H]1O	?	-4%	-1%	1%	3.7µM*	-11%
O=C(O)CSc1ncnc2nc[nH]c12	-10%	5%	-3%	-1%	-7%	-5%
Cc1cccc(N2CCN(C(=O)CCCn3c(=O)[nH]c4ccsc4c3=O)CC2)c1C	?	?	-2%	0%	21µM*	.
Cc1ccc2c(CNCc3ccc(C)o3)c(C(=O)O)n(Cc3ccccc3C)c2c1	?	-8%	-7%	11%	?	.
CCc1cc2c(=O)c(-c3nc4ccccc4n3C)coc2c(CN2CCCCC2)c1O	?	-3%	-14%	.	?	5%
SMILES	TDP1 cell noCPT	VDR inhibitor	GCN5L2 inh	TDP1 block	DT40 TDP1 CPT	PLK1 PBD inh
CCCCC(=O)Nc1nnc(SCC(=O)NC2CCCC2)s1	-15%	9%	-2%	1%	-4%	-4%
CCOc1ccc(NC(=O)CN(C)CC(=O)NC2CCCc3ccccc32)cc1OCC (centres undefined)	-25%	-18%	-5%	8%	-20%	-20%
O=C(O)c1cccc(NC(=O)C23CC4CC(C2)CC(n2cnc(Cl)n2)(C4)C3)c1	9%	9%	-3%	3%	10%	-3%
O=[N+]([O-])c1ccc2c(c1)C=C/C2=C\c1ccc(C=S)cc1	11µM*	.	.	.	?	.
Cn1c(=O)n(C)c2cc(N3CCCCC3)c(NC(=O)c3c(F)cccc3F)cc21	26µM*	-16%	-10%	0%[12.3 µM]	13µM*	.
CCC1=NN2C(=N)/C(=C\c3ccc(OCCOc4ccccc4OC)cc3)C(=O)N=C2S1	1%	8%	-6%	.	7%	?
O=C(COc1ccc2ccccc2c1)Nc1cccc(C(=O)Nc2ccccc2C(=O)O)c1	?	-8%	-12%	6%	-30%	24µM*
O=S(=O)(NNc1ncc(C(F)(F)F)cc1Cl)c1ccccc1	?	-22%	0%	0%	16µM*	-12%
Cc1cc(N2CCN(C)CC2)nc2ccc(NC(=O)c3ccc4c(c3)OCO4)cc12	-18%	-7%	-12%	3%	-28%	1%
[O-][n+]1onc2c1CCc1c-2nn(-c2ccccc2Cl)[n+]1[O-]	15µM*	-12%	-5%	2%	13µM*	-8%
CCOC(=O)c1sc(NC(=S)NC(=O)c2ccccc2Cl)c(C(=O)OCC)c1C	26µM*	2%	-4%	0%	?	-6%
O=C1CSc2cc(Cl)ccc2N1	-19%	?	.	.	-1%	11µM*
O=C1CC(c2cccc([N+](=O)[O-])c2)c2ccc3ccccc3c2N1 (centres undefined)	?	-11%	-5%	9%	26µM*	-14%
CC(C)n1c(N2CCCC2)nc2c1c(=O)[nH]c(=O)n2C	22%	-4%	-3%	.	-3%	-3%
CCOC(=O)c1c(C)c(C(=O)NCc2ccc(Cl)cc2)c(C)n1CC	26µM*	6%	0%	1%	?	.
COc1cccc(N2CCN(C(=O)CCCCCn3c(=S)[nH]c4cc5c(cc4c3=O)OCO5)CC2)c1	?	-16%	-5%	1%	21µM*	-7%
